Shown are actives, neighbours in structure and some others; about 18% of the full set was active somewhere.
HepG2 viability: counter-screen for TGF-b inhibitors: cytotoxicity in HepG2 cells; HepG2 CAGA-GFP viability, ATP luminescence, 18 h; Potency, µM (highest dose often 46.1 µM), for the others: top-dose activity change, negative = cytotoxicity, hits mostly cytotoxic; 0.76% of 410,000 active; AID 588856; also: potency is read from the fitted curve at half-maximal effect
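HepG2 CAGA-GFP cells (1000/well, DMEM with 1% FBS) received compound, then TGF-beta at 500 pg/mL final, and were incubated 18 hours at 37 degrees C. Viability was read by CellTiter-Glo luminescence. Media-only wells were set as complete cell-killing and DMSO as no toxicity.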
IL1B secr inh: inflammasome signaling inhibition, IL-1 beta readout; THP-1 LPS/ATP IL-1B secretion, AlphaLISA, 16 h; hits give low values; 4.7% of 360,000 active; activity change, % at 57.5 µM; AID 743279; in the data active = activity change below about -50%; inconclusive = mostly about -30% to -49%; also: % is scaled to controls: 0 for no effect and ±100 for the full control effect
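Secreted IL-1B measured by AlphaLISA bead assay after 16 h compound exposure of THP-1 cells; compounds (final up to 57.5 uM) added 1 h before LPS (250 ng/mL) and ATP (1.25 mM) stimulation; lower signal means less secretion.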
TDP1 block: blocks human tyrosyl-DNA phosphodiesterase 1; Q9NUW8; recombinant TDP1, AlphaScreen DNA substrate cleavage; Potency, µM (top dose mostly 130 µM), without a hit: at the top dose activity change, negative = inhibition, usual class: inhibitors; 0.28% of 350,000 active; AID 485290; also: potency is read from the fitted curve at half-maximal effect; % is scaled to controls: 0 for no effect and ±100 for the full control effect; nearly all actives have a fitted effect of over 40% in size
Target sequence (Q9NUW8 whole entry, looked up): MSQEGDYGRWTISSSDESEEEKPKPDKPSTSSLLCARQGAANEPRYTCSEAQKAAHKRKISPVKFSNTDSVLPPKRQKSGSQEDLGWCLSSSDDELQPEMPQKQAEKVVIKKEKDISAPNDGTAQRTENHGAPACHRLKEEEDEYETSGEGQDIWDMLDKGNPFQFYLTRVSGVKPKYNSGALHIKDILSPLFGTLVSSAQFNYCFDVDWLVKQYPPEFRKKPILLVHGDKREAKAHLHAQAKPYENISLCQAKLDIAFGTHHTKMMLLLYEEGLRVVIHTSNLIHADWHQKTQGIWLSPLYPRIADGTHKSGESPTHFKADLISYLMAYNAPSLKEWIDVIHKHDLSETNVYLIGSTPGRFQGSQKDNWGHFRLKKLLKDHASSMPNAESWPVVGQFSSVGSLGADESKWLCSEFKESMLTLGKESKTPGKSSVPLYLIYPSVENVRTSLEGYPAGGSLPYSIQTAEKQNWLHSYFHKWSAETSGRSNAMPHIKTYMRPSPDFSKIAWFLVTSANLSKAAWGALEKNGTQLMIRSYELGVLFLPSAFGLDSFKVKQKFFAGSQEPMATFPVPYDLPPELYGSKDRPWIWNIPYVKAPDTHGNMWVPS
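E. coli-derived human Tdp1, 1 nM final. Cpd preinc 15 min RT; substrate 15 nM final, 5 min RT; AS bead mix 10 ug/ml final, 10 min RT. Signal loss = tyrosine-FITC cleavage. No-enzyme wells = max signal.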
TDP1 cell CPT: DT40-hTDP1 cell growth loss with CPT. chicken DT40 Tdp1-/-;hTDP1 cells + 20 nM CPT, ATP luminescence, 48 h. Potency, µM (highest dose often 46.2 µM), for inactives: at the top dose activity change, negative = growth inhibition, most hits filed as inhibitors. 12% of 420,000 active; also: potency is read from the fitted curve at half-maximal effect; % is scaled to controls: 0 for no effect and ±100 for the full control effect; nearly all actives have a fitted effect of over 55% in size
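Chicken DT40 Tdp1-/- cells stably complemented with human TDP1 were seeded at 400 cells/well in medium containing 20 nM camptothecin, exposed to pin-transferred compounds, and grown at 37 °C for at least 48 hr. Viability was read as ATP luminescence.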
TGFb SMAD3 inh: TGF-b pathway inhibition; HepG2 CAGA-GFP TGF-b/SMAD3 reporter, GFP fluorescence, 18 h; TGF-beta stimulated, 500 pg/mL final; Potency, µM (series often up to 46.1 µM), for inactives: at the highest dose activity, negative = inhibition, hits mostly inhibitors; 1.2% of 410,000 active; AID 588855; also: potency is read from the fitted curve at half-maximal effect; % is scaled to controls: 0 for no effect and ±100 for the full control effect; nearly all actives have a fitted effect of over 65% in size
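TGF-beta reporter screen: HEPG2 CAGA-GFP, 1% FBS, 500 pg/mL TGF-beta final, 18 h; per-cell GFP summed per well; curves fitted and categorized by class.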
DT40 TDP1 no CPT: qHTS for Inhibitors of human tyrosyl-DNA phosphodiesterase 1 (TDP1): qHTS in cells in absence of CPT; DT40 Tdp1-/- hTDP1 cells, no CPT, ATP luminescence, 48 h; Potency, µM (highest dose often 46.2 µM), without a hit: at the highest dose activity change, negative = growth inhibition, most hits filed as inhibitors; 15% of 420,000 active; also: potency is read from the fitted curve at half-maximal effect; % is scaled to controls: 0 for no effect and ±100 for the full control effect; nearly all actives have a fitted effect of over 55% in size
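Chicken DT40 Tdp1-/- cells stably complemented with human TDP1 were seeded at 400 cells/well with DMSO in place of 20 nM camptothecin. After compound pinning, cells grew at least 48 hr at 37 °C; viability read by CellTiter-Glo luminescence.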
Active calls of the source: *; [ ] = another dose, or the depositor's remark. Unless noted, calls follow the shape of the dose curve; as a rule, active = well fitted curve in the direction sought with a large enough effect; inconclusive = small, poorly fitted or top-dose-only effect, or another doubt; inactive = no such curve, though single readings can be large; an effect the other way counts as inactive or inconclusive.

CCN(CC)S(=O)(=O)c1ccc(NC(=O)CSc2nnc3c(n2)[nH]c2ccccc23)cc1 was read as TDP1 cell CPT 7.1µM* and DT40 TDP1 no CPT 6.3µM*.
Screening CCOC(=O)C1=C(C)Nc2ccccc2N/C1=N\S(=O)(=O)c1ccc(Cl)cc1 returned HepG2 viability -19%, IL1B secr inh 49, TDP1 block 1%, TDP1 cell CPT inconclusive, TGFb SMAD3 inh -24% and DT40 TDP1 no CPT inconclusive.
Screening O=C(CSCc1cnn(-c2ccccc2)c1-n1cccc1)N1CCN(Cc2ccccc2)CC1 returned HepG2 viability -24%, IL1B secr inh -1, TDP1 block 9%, TDP1 cell CPT inconclusive, TGFb SMAD3 inh -27% and DT40 TDP1 no CPT 13µM*.
Screening CCC(C)N(C(=O)CSc1nnc(COc2ccccc2F)n1N)C1CCS(=O)(=O)C1 (configuration not stated) returned HepG2 viability 3%, IL1B secr inh 5, TDP1 block -5%, TDP1 cell CPT 0%, TGFb SMAD3 inh -5% and DT40 TDP1 no CPT -11%.
Screening O=C(NC1CCCc2ccccc21)c1ccccc1OC(F)F (configuration not stated) returned HepG2 viability 1%, IL1B secr inh -16, TDP1 block 0%, TDP1 cell CPT -17%, TGFb SMAD3 inh -10% and DT40 TDP1 no CPT inconclusive.
`Cc1ccc(Cc2c(-c3ccc(C#N)cc3)nc3ccc(Cl)cn23)cc1` gave HepG2 viability -8%, IL1B secr inh -10, TDP1 cell CPT -24%, TGFb SMAD3 inh -4% and DT40 TDP1 no CPT inconclusive.
CC(Oc1cccc(Cl)c1)C(=O)Nc1ccc(N2CCOCC2)cc1N1CCOCC1 (configuration not stated) was read as HepG2 viability -12%, IL1B secr inh -24, TDP1 cell CPT inconclusive, TGFb SMAD3 inh inconclusive and DT40 TDP1 no CPT 13µM*.
For Cn1c(=O)c2c(O)c([N+](=O)[O-])c(=O)n(C)c2n(C)c1=O the results were HepG2 viability 11µM*, IL1B secr inh -9, TDP1 cell CPT 2%, TGFb SMAD3 inh -2% and DT40 TDP1 no CPT -8%.
CC(NC(=O)c1ccc2nc(CCc3ccccc3)oc2c1)c1ccccc1 (configuration not stated) was read as HepG2 viability -7%, TDP1 block 2%, TDP1 cell CPT 21µM*, TGFb SMAD3 inh 0% and DT40 TDP1 no CPT inconclusive.
For Cc1ccc(NS(=O)(=O)c2cc(-c3cnc(C4CC4)o3)ccc2C)cc1Cl the results were HepG2 viability 11µM*, TDP1 block 6%, TDP1 cell CPT 7.3µM*, TGFb SMAD3 inh 7.1µM* and DT40 TDP1 no CPT 5.2µM*.
Screening O=C(CCn1c(=O)sc2ccccc21)Nc1nc2ccccc2s1 returned HepG2 viability -2%, IL1B secr inh inconclusive, TDP1 block 2%, TDP1 cell CPT inconclusive, TGFb SMAD3 inh 0% and DT40 TDP1 no CPT inconclusive.
`CC(c1ccco1)N(C(=O)C12CC3CC(CC(C3)C1)C2)c1ccccn1` (configuration not stated) gave HepG2 viability 15%, IL1B secr inh 2, TDP1 block 0%, TDP1 cell CPT 21µM*, TGFb SMAD3 inh -2% and DT40 TDP1 no CPT inconclusive.
Cc1cc(Br)ccc1NC(=O)COC(=O)c1ccccc1OCC(=O)N(C)C was read as HepG2 viability 1%, TDP1 cell CPT 7%, TGFb SMAD3 inh -8% and DT40 TDP1 no CPT -11%.
For COc1cccc(/C=C2\Sc3ccc(C(=O)NCc4cccnc4)cc3N(C)C2=O)c1 the results were HepG2 viability -19%, IL1B secr inh -82*, TDP1 block 5%, TDP1 cell CPT inconclusive, TGFb SMAD3 inh inconclusive and DT40 TDP1 no CPT inconclusive.
`COc1ccccc1NC(=O)COC(=O)COc1cccc2c1OC(C)(C)C2` gave HepG2 viability 12%, IL1B secr inh 1, TDP1 cell CPT -11%, TGFb SMAD3 inh 9% and DT40 TDP1 no CPT -14%.
For CCOC(=O)c1c(-c2ccc(C)o2)csc1N the results were HepG2 viability 5%, IL1B secr inh -11, TDP1 block 7%, TDP1 cell CPT -7%, TGFb SMAD3 inh 6% and DT40 TDP1 no CPT -7%.
C=CCSc1nnc(NC(=O)CCN2C(=O)C3CC=CCC3C2=O)s1 (configuration not stated) was read as HepG2 viability -38%, IL1B secr inh 11, TDP1 block 1%, TDP1 cell CPT -20%, TGFb SMAD3 inh 5% and DT40 TDP1 no CPT 1%.
COc1ccccc1OCc1ccc(C(=O)Nc2ccncc2)o1 was read as HepG2 viability -29%, IL1B secr inh -19, TDP1 block 2%, TDP1 cell CPT inconclusive, TGFb SMAD3 inh -11% and DT40 TDP1 no CPT 21µM*.
For CCOC(=O)C1CCCN(C(=O)CSc2ccc(Br)cc2)C1 (configuration not stated) the results were HepG2 viability 8%, IL1B secr inh -8, TDP1 block 5%, TDP1 cell CPT 13µM*, TGFb SMAD3 inh 0% and DT40 TDP1 no CPT 18µM*.
`CC(=O)OC[C@@H]1O[C@@H](O/N=C2/C[C@@H](O)[C@@H](O)[C@@H]3[C@@H]4C(=O)N(Cc5ccccc5)C(=O)[C@H]4CC[C@H]23)[C@H](OC(C)=O)[C@H](OC(C)=O)[C@@H]1OC(C)=O` gave TDP1 block 7%[21 µM].
O=C(Nc1ccc(N2CCCC2)cc1)c1cc(Cl)ccc1Cl was read as HepG2 viability 0%, IL1B secr inh -3, TDP1 cell CPT 23µM*, TGFb SMAD3 inh 5% and DT40 TDP1 no CPT 23µM*.
CN1/C(=C\C=C2/SC(=S)NC2=O)C(C)(C)c2ccccc21 was read as HepG2 viability -40%, IL1B secr inh 27, TDP1 block 6%, TDP1 cell CPT 8.2µM*, TGFb SMAD3 inh 35% and DT40 TDP1 no CPT 5.8µM*.
For CCOc1ccc(CCN2C(=O)C(=O)N([C@@H](CC(C)C)CN3CCC[C@H]3CN3C(=O)C(=O)NC[C@@H]3CC(C)C)C[C@@H]2Cc2ccc(O)cc2)cc1 the results were IL1B secr inh -72*, TDP1 cell CPT 16µM* and DT40 TDP1 no CPT inconclusive.
Screening CCc1cccc(NC(=O)CN2C(=O)NC3(CCCCCCC3)C2=O)c1 returned HepG2 viability -12%, IL1B secr inh 8, TDP1 block 4%, TDP1 cell CPT 10µM*, TGFb SMAD3 inh -12% and DT40 TDP1 no CPT 15µM*.

Screening results (PubChem BioAssay)
